# PubChem BioAssay (EPA / NIEHS)
# The source made the active and inactive calls. Rule for the calls: active = hit-call score of the fitted dose curve at least 0.9, where 1 is the maximum; inactive = score below 0.9.
# Read-out: Interleukin-1 alpha (IL1a), IL1A (gene 3552)
# Experiment: BSK_BE3C_IL1a: BioMAP Diversity Plus: BE3C Assay for Interleukin-1 alpha (IL1a) Biomarker Activity (AID 2283016)
# Details: primary human bronchial epithelial cells; actives raise or lower the signal
# Procedure, shortened: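 Human primary bronchial epithelial cells (BE3C system) were dosed with compound and IL-1a measured by ELISA 24 h later. Activity was fitted bidirectionally against DMSO baseline; cytotoxicity was tracked in parallel cultures by SRB total-protein staining.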
SMILES,AC50,outcome
NC(=O)c1nc(-c2cccc(-c3cc(F)ccc3OCC(F)(F)C(F)(F)F)c2)n[nH]1,38.8 µM (active),–
O=C(Nc1ccc(Cl)cc1)Nc1ccc(Cl)c(Cl)c1,–,inactive
CCCCCCCCCCCC[N+](C)(C)C,31.9 µM (active),–
CC[C@H](NC(=O)c1cc(F)ccc1NS(=O)(=O)c1cccc2cccnc12)c1ccccc1,–,inactive
O=C=NCCCCCCN=C=O,–,inactive
CN(C)C(=O)C1(N2CCCCC2)CCN(CC[C@@]2(c3ccc(Cl)c(Cl)c3)CN(C(=O)c3ccccc3)CCO2)CC1,29.2 µM (active),–
CCCCOC(=O)CC(CC(=O)OCCCC)(OC(C)=O)C(=O)OCCCC,–,inactive
Clc1ccccc1C(c1ccccc1)(c1ccccc1)n1ccnc1,7.88 µM (active),–
Cc1occc1C(=O)Nc1ccc(C(=O)N2CCC(F)(F)/C(=C\C(=O)N3CCC(N4CCCCC4)CC3)c3ccccc32)cc1,–,inactive
Cc1cn([C@H]2C[C@H](N=[N+]=[N-])[C@@H](CO)O2)c(=O)[nH]c1=O,–,inactive
Oc1ccc2ccccc2c1,–,inactive
COc1ccc2cc(S(=O)(=O)N[C@H](CC(=O)N[C@H](Cc3ccc(CN4[C@H](C)CCC[C@@H]4C)cc3)C(=O)N(C)C(C)C)c3ccc4c(c3)OCO4)ccc2c1,–,inactive
CCCCCCCCCC(=O)O,–,inactive
CC(C)(C)c1csc(-c2cc3cc(OCc4ccccc4CC(=O)O)ccc3o2)n1,10 µM (active),–
CC(C)(C)c1cc(/C=C2\SC(N)=NC2=O)cc(C(C)(C)C)c1O,–,inactive
CCOC(=O)O[C@H](C)OC(=O)c1ccc2c(c1)cc(C(=O)NC1CCN(C(C)C)CC1)n2Cc1cc(-c2ccc(Cl)s2)on1,11 µM (active),–
CN(C)c1ccc(C(=C2C=CC(=[N+](C)C)C=C2)c2ccc(N(C)C)cc2)cc1,2.36 µM (active),–
O=c1ccc2ccccc2o1,–,inactive
c1ccc2n[nH]nc2c1,–,inactive

SMILES,AC50,outcome
CCCCCCCCOC(=O)c1cc(O)c(O)c(O)c1,33.4 µM (active),–
CC(C)(c1cc(Br)c(O)c(Br)c1)c1cc(Br)c(O)c(Br)c1,5.72 µM (active),–
CCN(Cc1cccc(S(=O)(=O)O)c1)c1ccc(C(=C2C=CC(=[N+](CC)Cc3cccc(S(=O)(=O)O)c3)C=C2)c2ccccc2S(=O)(=O)[O-])cc1,–,inactive
CC[C@@H]1C[C@H](N(Cc2cc(C(F)(F)F)cc(C(F)(F)F)c2)C(C)=O)c2cc(C(F)(F)F)ccc2N1C(=O)OC(C)C,–,inactive
CCN(Cc1cccnc1)C(=O)c1cccc(Cl)c1[C@]1(C)C(=O)N(Cc2ccc(OC)cc2OC)c2ccc(Cl)cc21,–,inactive
Cc1ccc2oc(CN(Cc3ccccc3)C(=O)Nc3c(F)cc(F)cc3F)c(-c3ccc(Cl)cc3)c2c1,–,inactive
C[C@]12CC[C@@H]3c4ccc(O)cc4CC[C@H]3[C@@H]1CCC2=O,–,inactive
Cc1cc(F)ccc1-c1cc(N2CC[C@@H](O)[C@H]2CO)ncc1N(C)C(=O)C(C)(C)c1cc(C(F)(F)F)cc(C(F)(F)F)c1,14.6 µM (active),–
Cc1c2ccccc2c(C)c2c1ccc1ccccc12,–,inactive
CCN(CC)C(=O)c1cc(S(=O)(=O)Cc2ccccc2)c(N2CCC(c3ccccc3)CC2)cc1N(CC)CCN(C)C,9.53 µM (active),–
CC1=CC(=O)/C(=C(/C)O)C(=O)O1,–,inactive
CCCCCCCCOc1ccc(C(=O)c2ccccc2)c(O)c1,–,inactive
CN1C(=O)N(c2ccccc2Br)Cc2cnc(Nc3ccc4c(c3)OCC(CO)O4)nc21 (stereo unspecified),2.57 µM (active),–
COCC(C)OCC(C)OCC(C)O (stereo unspecified),–,inactive
CCCOC(=O)c1cc(O)c(O)c(O)c1,–,inactive
COc1cccc([C@H](O)C2CCN(CCc3ccc(F)cc3)CC2)c1OC,–,inactive
CC1(C)NC(=O)N(c2ccc([N+](=O)[O-])c(C(F)(F)F)c2)C1=O,–,inactive
c1ccc(C[n+]2cccc3ccccc32)cc1,–,inactive
Cc1oc2c(NC(=O)c3c(Cl)cccc3Cl)cccc2c1C(C)(C)O,23.6 µM (active),–

# Read-out: Monocyte Chemoattractant Protein-1 (MCP1), CCL2 (gene 6347)
# Experiment: BSK_3C_MCP1: BioMAP Diversity Plus: 3C Assay for Monocyte Chemoattractant Protein-1 (MCP1) Biomarker Activity (AID 2283017)
# Details: primary human endothelial cells (HUVEC); actives raise or lower the signal
# Procedure, shortened: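 MCP-1 was measured by ELISA 24 h after dosing in primary HUVEC 3C cultures and fitted in both directions relative to DMSO; cytotoxicity was checked by SRB total-protein staining in parallel wells.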
SMILES,AC50,outcome
NC(=O)c1nc(-c2cccc(-c3cc(F)ccc3OCC(F)(F)C(F)(F)F)c2)n[nH]1,35.3 µM (active),–
O=C(Nc1ccc(Cl)cc1)Nc1ccc(Cl)c(Cl)c1,3.28 µM (active),–
CCCCCCCCCCCC[N+](C)(C)C,20 µM (active),–
CC[C@H](NC(=O)c1cc(F)ccc1NS(=O)(=O)c1cccc2cccnc12)c1ccccc1,–,inactive
O=C=NCCCCCCN=C=O,–,inactive
CN(C)C(=O)C1(N2CCCCC2)CCN(CC[C@@]2(c3ccc(Cl)c(Cl)c3)CN(C(=O)c3ccccc3)CCO2)CC1,22.9 µM (active),–
CCCCOC(=O)CC(CC(=O)OCCCC)(OC(C)=O)C(=O)OCCCC,–,inactive
Clc1ccccc1C(c1ccccc1)(c1ccccc1)n1ccnc1,15.9 µM (active),–
Cc1occc1C(=O)Nc1ccc(C(=O)N2CCC(F)(F)/C(=C\C(=O)N3CCC(N4CCCCC4)CC3)c3ccccc32)cc1,–,inactive
Cc1cn([C@H]2C[C@H](N=[N+]=[N-])[C@@H](CO)O2)c(=O)[nH]c1=O,–,inactive
Oc1ccc2ccccc2c1,–,inactive
COc1ccc2cc(S(=O)(=O)N[C@H](CC(=O)N[C@H](Cc3ccc(CN4[C@H](C)CCC[C@@H]4C)cc3)C(=O)N(C)C(C)C)c3ccc4c(c3)OCO4)ccc2c1,12.5 µM (active),–
CCCCCCCCCC(=O)O,–,inactive
CC(C)(C)c1csc(-c2cc3cc(OCc4ccccc4CC(=O)O)ccc3o2)n1,21.6 µM (active),–
CC(C)(C)c1cc(/C=C2\SC(N)=NC2=O)cc(C(C)(C)C)c1O,30.6 µM (active),–
CCOC(=O)O[C@H](C)OC(=O)c1ccc2c(c1)cc(C(=O)NC1CCN(C(C)C)CC1)n2Cc1cc(-c2ccc(Cl)s2)on1,6.56 µM (active),–
CN(C)c1ccc(C(=C2C=CC(=[N+](C)C)C=C2)c2ccc(N(C)C)cc2)cc1,0.798 µM (active),–
O=c1ccc2ccccc2o1,–,inactive
c1ccc2n[nH]nc2c1,–,inactive

SMILES,AC50,outcome
CCCCCCCCOC(=O)c1cc(O)c(O)c(O)c1,31.8 µM (active),–
CC(C)(c1cc(Br)c(O)c(Br)c1)c1cc(Br)c(O)c(Br)c1,29.9 µM (active),–
CCN(Cc1cccc(S(=O)(=O)O)c1)c1ccc(C(=C2C=CC(=[N+](CC)Cc3cccc(S(=O)(=O)O)c3)C=C2)c2ccccc2S(=O)(=O)[O-])cc1,–,inactive
CC[C@@H]1C[C@H](N(Cc2cc(C(F)(F)F)cc(C(F)(F)F)c2)C(C)=O)c2cc(C(F)(F)F)ccc2N1C(=O)OC(C)C,–,inactive
CCN(Cc1cccnc1)C(=O)c1cccc(Cl)c1[C@]1(C)C(=O)N(Cc2ccc(OC)cc2OC)c2ccc(Cl)cc21,6.68 µM (active),–
Cc1ccc2oc(CN(Cc3ccccc3)C(=O)Nc3c(F)cc(F)cc3F)c(-c3ccc(Cl)cc3)c2c1,–,inactive
C[C@]12CC[C@@H]3c4ccc(O)cc4CC[C@H]3[C@@H]1CCC2=O,–,inactive
Cc1cc(F)ccc1-c1cc(N2CC[C@@H](O)[C@H]2CO)ncc1N(C)C(=O)C(C)(C)c1cc(C(F)(F)F)cc(C(F)(F)F)c1,10 µM (active),–
Cc1c2ccccc2c(C)c2c1ccc1ccccc12,5.5 µM (active),–
CCN(CC)C(=O)c1cc(S(=O)(=O)Cc2ccccc2)c(N2CCC(c3ccccc3)CC2)cc1N(CC)CCN(C)C,10.4 µM (active),–
CC1=CC(=O)/C(=C(/C)O)C(=O)O1,–,inactive
CCCCCCCCOc1ccc(C(=O)c2ccccc2)c(O)c1,–,inactive
CN1C(=O)N(c2ccccc2Br)Cc2cnc(Nc3ccc4c(c3)OCC(CO)O4)nc21 (stereo unspecified),14.7 µM (active),–
COCC(C)OCC(C)OCC(C)O (stereo unspecified),–,inactive
CCCOC(=O)c1cc(O)c(O)c(O)c1,–,inactive
COc1cccc([C@H](O)C2CCN(CCc3ccc(F)cc3)CC2)c1OC,–,inactive
CC1(C)NC(=O)N(c2ccc([N+](=O)[O-])c(C(F)(F)F)c2)C1=O,–,inactive
c1ccc(C[n+]2cccc3ccccc32)cc1,–,inactive
Cc1oc2c(NC(=O)c3c(Cl)cccc3Cl)cccc2c1C(C)(C)O,–,inactive
